High-throughput results from PubChem.
Mot1-301 SUMO: inhibitors of SUMOylation pathway: yeast Mot1-301 growth rescue; growth rescue, % at 18.8 µM; 320,000 compounds, 1% hits; AID 2716; S. cerevisiae Mot1-301 growth rescue, ATP luminescence, 38.5C; percent above DMSO median, 100 means doubled;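 active means every valid replicate shows activation above 250% relative to neutral control wells; inactive means the rest, any valid replicate at or below 250%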;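 further: OY570 slx delta 5 strain wells were the positive control but not used for scaling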
Efflux pump mplx: inhibitors of Candida antifungal efflux pumps expressed in yeast; S. cerevisiae Candida pump triplex, Nile Red efflux; inhibition, % at 10 µM; 330,000 compounds, 0.44% hits; AID 485275;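 active means plate passing quality check with inhibition over a set limit, or well fluorescence over plate mean plus 4 SD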;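 further: Nile Red retained in pooled yeast measured as flow cytometry median fluorescence; 0% = buffer negative control and 100% = Enniatin B positive control; higher means more Nile Red kept so more efflux inhibition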
AHR act: activates the human aryl hydrocarbon receptor; AHR-responsive luciferase reporter cells, luminescence; activation, % at 5 µM; 320,000 compounds, 2.5% hits; AID 2796; in the data active means activation above about 47%;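 further: 0% = vehicle wells and 100% = reference agonist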
ALR inh: inhibitors of human sulfhydryl oxidase ALR. P55789. purified ALR, DTT oxidation, H2O2 HRP-luminol luminescence. inhibition, % (test concentration not listed). 290,000 compounds, 3.8% hits. AID 485317;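 active means mean replicate inhibition above about 79%, with every replicate also reaching it, limit read from the data; inconclusive means only one of the two criteria met; inactive means mean below limit and not every replicate reaching it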
Target sequence (P55789 whole entry, looked up): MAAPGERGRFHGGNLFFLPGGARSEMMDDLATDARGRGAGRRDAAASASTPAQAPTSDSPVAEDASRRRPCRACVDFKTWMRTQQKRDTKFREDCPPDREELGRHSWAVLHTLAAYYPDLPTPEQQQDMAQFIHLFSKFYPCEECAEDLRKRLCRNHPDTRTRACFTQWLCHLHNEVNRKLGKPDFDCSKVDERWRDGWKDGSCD
Bfl-1 A1 inh: inhibitors of the anti-apoptotic protein A1, read as caspase activation; MEF A1-2A-BIM cells, Caspase-Glo 3/7 luminescence, 3 h; percent of clofoctol response, vehicle zero; caspase activation, % (test concentration not listed); AID 2462; 330,000 compounds, 0.066% hits;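 active means over half of replicate activation scores above 10%, or exactly half above 10 with the replicate mean above 10; inconclusive means replicate mean below 10 yet half the replicates above 10; inactive means over half of replicates below 10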
VLA-4 inh: inhibition in a human VLA-4 binding assay; P13612; VLA-4 expressing cells, ligand binding flow cytometry; inhibition, % (about 7 µM as worked out from the volumes in the protocol); 330,000 compounds, 0.2% hits; AID 2557; in the data active means inhibition above about 50%
Active calls of the source: *; i = inactive; ? = inconclusive; . = no result shown; ! = not active in a repeat. Shown are actives, neighbours in structure and some others; about 7.2% of the full set was active somewhere.

SMILES	Mot1-301 SUMO	Efflux pump mplx	AHR act	ALR inh	Bfl-1 A1 inh	VLA-4 inh
O=C(NCc1ccncc1)c1ccccc1Nc1ccc(SC(F)F)cc1	15.6	-0.1	13.2	35.2	0.7	-1.8
O=C(Nc1ccccc1-c1ccccc1)c1cccc([N+](=O)[O-])c1	-15.6	0.1	56.0*	.	-0.5	-16.3
O=C(COC(=O)/C=C/c1ccc(OC(F)F)cc1)Nc1ccc2[nH]c(=O)[nH]c2c1	-5.7	0.1	-0.9	.	-0.5	3.6
CC(=O)n1cc(C(C[N+](=O)[O-])SCCN)c2ccccc21 (stereo not drawn)	-28.3	-0.2	50.5*	4.0	1.6	15.4
CCOC(=O)c1ccc(NC(=O)COc2ccc(S(=O)(=O)NC(C)(C)C)cc2)cc1	2.9	-0.1	7.5	.	-0.6	-2.1
Cc1cccc(N2CCN(C(=O)NC(C)c3ccc(F)c(F)c3)CC2)c1C (stereo not drawn)	17.4	-0.1	-4.3	.	0.9	-3.8
COc1ccc(/C=C2\SC(N)=NC2=O)cc1	96.9	0.0	.	-3.5	-0.9	-4.1
O=C(O)c1cc(N/N=C/c2cccc3ccccc23)ccc1Cl	-6.3	0.0	25.9	.	-1.2	9.0
CC1CC(CN)CC(CO)C1 (stereo not drawn)	-4.0	-0.1	0.2	.	0.1	15.2
CN(C)S(=O)(=O)c1ccc(NC(=O)CN2CCCc3ccccc32)cc1	-6.7	0.1	6.3	-6.4	2.4	-1.5
CCOC(=O)N1CCN(C(=O)CN(c2ccc(OCC)cc2)S(C)(=O)=O)CC1	-21.6	-0.2	-2.5	-5.2	-0.6	-3.6
O=C(NC(=S)NC(=O)c1ccccc1F)c1ccccc1F	-24.4	0.0	0.2	89.2*	0.3	17.2
CCc1ccc(N=C2NC(=O)/C(=C/c3ccc(OCC(=O)O)cc3)S2)cc1	-1.5	-0.2	5.5	98.2*	1.0	0.0
COc1ccc(CCNC(=O)CSc2nc3ccccc3o2)cc1	.	0.4	1.2	-10.9	-0.2	4.7
CC(C)CNS(=O)(=O)c1ccc(CCC(=O)NCCC2=CCCCC2)cc1	215.0	0.1	0.7	.	-0.1	7.5
O=C(Cc1ccc(Cl)c(Cl)c1)Nc1ccc(S(=O)(=O)Nc2ncccn2)cc1	85.2	-0.2	0.4	-8.5	0.0	-0.1
CCCCCC(=O)NNC(=S)NC(=O)c1ccc([N+](=O)[O-])cc1	.	0.0	0.7	88.3*	-0.2	5.4
Cc1ccc(S(=O)(=O)NC(CC(C)C)C(=O)N2CCCCCCC2)cc1 (stereo not drawn)	-6.5	-0.1	2.2	.	0.0	35.3
CC(C)NC(=O)NC(=O)COC(=O)c1cccc(OC(F)F)c1	6.9	-0.1	3.4	0.4	0.5	11.7
CC(C)c1ccc(/C=C2\SC(=O)N(CC(=O)NCCCn3ccnc3)C2=O)cc1	148.8	-0.2	1.5	98.7*	-0.2	7.4
C#CC[N+]1(CC#Cc2ccc(C)cc2)CCCCC1	12.3	0.0	-1.7	-26.1	0.4	-2.9
CC12CCC(=O)N1C(C(=O)NNC(=O)c1ccc(F)cc1)CS2 (stereo not drawn)	341.0	0.2	4.4	2.2	1.1	15.0
CC(=O)N1CCN(c2ccc(NC(=O)c3ccco3)cc2)CC1	6.8	0.1	8.3	26.3	-0.5	19.8
CCCSc1nnc2n(C)c(=O)c3c4c(sc3n12)CCC4	0.8	0.2	77.6*	9.6	-0.4	-8.4
O=C(CSCC(=O)N1CCCCC1)Nc1nc(-c2cccs2)cs1	9.8	-0.1	23.6	96.0*	-0.2	6.0
SMILES	Mot1-301 SUMO	Efflux pump mplx	AHR act	ALR inh	Bfl-1 A1 inh	VLA-4 inh
CCOC(=O)c1c(-c2ccc(F)cc2)csc1NC(=O)c1c(-c2ccccc2)noc1C	719.4*	0.1	3.1	-11.2	-1.0	14.9
COc1c(Cl)cc(Cl)cc1CNc1ccc(S(N)(=O)=O)cc1	326.6*	0.1	-0.4	-23.1	1.4	0.6
Cc1ccc(SCc2cn3ccccc3n2)cc1	8.0	0.0	-5.0	6.9	-5.8	-5.9
O=C(COc1ccccc1)N1CCN(S(=O)(=O)c2cccc([N+](=O)[O-])c2)CC1	-2.0	0.1	0.4	-9.5	0.3	1.2
CCOc1ccc(N(CC(=O)NN=C2CCN(C)CC2)S(C)(=O)=O)cc1	-5.9	1.4	7.4	91.4*	0.7	2.1
CSCCC(NC(=O)c1ccc([N+](=O)[O-])cc1Cl)C(=O)OC1CCCCC1=O (stereo not drawn)	17.5	0.0	1.2	-4.0	-0.2	0.3
CC(C)C(=O)Nc1ccc(N2CCCC2)cc1	-6.0	-0.1	3.5	12.8	-0.8	3.8
CC1CCN(C(=S)c2ccc(N(C)C)cc2)CC1	-27.5	0.0	6.1	99.1*	-0.7	30.5
Clc1cccc(CNCCCSc2ncccn2)c1	16.5	-0.1	-0.6	-8.5	-1.2	11.0
Cn1c(=O)oc2cc(S(=O)(=O)Nc3ccc(O)cc3)ccc21	11.9	0.1	.	99.5*	-0.2	-0.7
O=C1c2cccc3cccc(c23)C(=O)N1CCc1ccccc1	-2.9	-0.1	52.5*	-2.3	0.3	-0.3
Cc1ncsc1CCOC(=O)c1ccc(Cl)cc1	106.2	-0.1	-0.8	-5.9	-0.5	2.0
Cc1cc2cc(C)c(NCCNC(=O)c3cccc(F)c3)nc2cc1C	14.7	0.0	56.1*	-2.4	-0.1	-12.6
Cc1ccc(-c2csc(NC(=O)/C=C/c3ccco3)c2C(=O)O)cc1	16.5	0.0	0.5	97.2*	-5.9	9.8
Cc1ccc(-n2ccnc(SCC(=O)NC3CCCC3)c2=O)cc1F	3.5	-0.1	1.1	94.4*	0.9	-9.7
CC1(C)CC(=O)c2c(O)cc(OCC(=O)N3CCN(c4ccccc4)CC3)cc2O1	138.9	0.1	0.7	.	0.4	-13.8
CN(C)c1ccc(/C=C2/NC(=O)NC2=O)cc1	14.4	0.0	108.3*	99.4*	-1.9	5.4
O=C(CN1C(=O)S/C(=C\C=C\c2ccccc2)C1=O)Nc1ccccc1C(=O)O	1.9	-0.2	-0.5	96.9*	-0.2	0.3
O=C(O)CC12C[C@H]3C[C@@H](C1)CC(n1ncc(N4CCN(c5ccccc5)CC4)c(Cl)c1=O)(C3)C2	-1.7	0.2	-2.5	98.3*	-0.3	0.0
COC(=O)c1c(C)[nH]c(O)c1C=Nc1ccc(Oc2ccccc2)cc1	1.8	0.1	-3.1	48.7	-2.7	-10.9
CCSc1nnc(CNc2ccc(C)cc2)n1C	13.7	-0.3	75.4*	56.5	0.0	4.3
C#CCNC(=O)C1=C[C@@H](C2CCCCC2)C[C@@H](OCc2ccc(CO)cc2)O1	-3.5	.	48.1*	-5.6	-0.8	.
CN(C)c1ccc(C(=S)N2CCOCC2)cc1	39.2	0.0	-0.1	98.8*	0.3	0.0
CC1CCCCN1C(=O)CCNS(=O)(=O)c1ccc2c(c1)c(=O)n(C)c(=O)n2C (stereo not drawn)	-3.8	0.0	-0.5	-1.6	-0.4	18.5
